Data reported in PubChem BioAssay (NCI).
Compounds without any hit were thinned out: in the full panel of roughly 83,000, 20% have a hit.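 Plates (96-well) were seeded with cells, treated with compound at one concentration, and incubated for 48 hours before percent growth was determined.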 Values without a mark were called inactive. Calls of active or inactive are those of the source. Rule for the calls: active = growth percent below 10; inactive = the rest.

Key:
Assay in all cases: NCI-60 one-dose screen, 48 h (100 = growth as untreated, 0 = no growth, -100 = all killed)
Conditions in all cases: 10 µM unless noted
[1] = test system: SR leukemia
[2] = test system: RPMI-8226 leukemia
[3] = test system: OVCAR-8 ovarian
[4] = test system: OVCAR-5 ovarian
[5] = test system: OVCAR-4 ovarian
[6] = test system: SK-OV-3 ovarian
[7] = test system: IGROV1 ovarian
[8] = test system: OVCAR-3 ovarian
[9] = test system: HS 578T breast
[10] = test system: NCI/ADR-RES ovarian
[11] = test system: T-47D breast
[12] = test system: MDA-MB-435 melanoma
[13] = test system: SW-620 colon
[14] = test system: MCF7 breast
[15] = test system: HCT-116 colon
[16] = test system: HCC-2998 colon
[17] = test system: KM12 colon
[18] = test system: BT-549 breast

Row | SMILES | growth [1] | growth [2] | growth [3] | growth [4] | growth [5] | growth [6] | growth [7] | growth [8] | growth [9] | growth [10] | growth [11] | growth [12] | growth [13] | growth [14] | growth [15] | growth [16] | growth [17] | growth [18]
1 | CSc1nc(Nc2ccc(S(=O)(=O)Nc3ccon3)cc2)c(C#N)c(-c2ccc(Cl)cc2)n1 | -37.8% (active) | 71.3% | 95.7% | 106% | 113% | 108% | 96.6% | 122% | 106% | 102% | 97% | 97.9% | 70.5% | 94.3% | 65.8% | 94.4% | 104% | 
2 | O=C(NCCNC(=O)Oc1cccc2ccccc12)Oc1cccc2ccccc12 | 97.8% | 92.5% | 100% | 105% | 96.4% | 94.5% | 65.2% | 86.5% | 104% | 95.8% | 71.7% | 114% | 102% | 84.4% | 99.7% |  | 104% | 105%
3 | Cc1cc2c(cc1C)[n+](Cc1ccc3ccccc3n1)cn2Cc1ccc2ccccc2n1 | -20.2% (active) | -30.7% (active) | 6.48% (active) | 23.6% | 8.38% (active) | 0.95% (active) | -4.22% (active) | 3.63% (active) | 27.3% | 96.4% | -1.32% (active) | -24.5% (active) | 9.34% (active) |  | -0.984% (active) | 3.84% (active) | -7.23% (active) | -45.9% (active)
4 | Cc1ccc(/C=C(/C#N)n2nnc3ncccc32)cc1 | 15.2% | 7.18% (active) | -1.49% (active) | -20.3% (active) | 25.7% | 14.2% | 19.3% | -15% (active) | 0.782% (active) | 2.09% (active) | 5.39% (active) | -52.9% (active) | 9.59% (active) |  | 4.5% (active) | 15.7% | 24.6% | 11.3%
5 | COc1ccc(-c2ccc(O)c(C(=O)/C=C/c3cc(OC)c(OC)c(OC)c3)c2)cc1 | 56.2% | 24.7% | 71.8% | 106% | 79.6% | 77.6% | 78.3% | 93.7% | 113% | 69.9% | 67% | 64.6% | 88.6% |  | 68.8% | 100% |  | 90.4%
6 | COc1cccc(-c2nc3cc(NC(=O)c4ccc(Cl)c(C#N)c4)ccc3o2)c1 | 38.2% | -2.38% (active) | -54.6% (active) | 73.3% | -90.4% (active) | 15.6% | 72.4% | -30.6% (active) | 39.1% | 3.74% (active) | -20.4% (active) | -73.3% (active) | 46.9% | 8% (active) | -92.2% (active) | 29.6% | -51.8% (active) | 
7 | N#Cc1c(-c2ccccc2)cc(-c2ccccc2)n(CCCCCCC(=O)O)c1=O | 88.4% | 108% | 69.4% | 99.5% | 111% | 117% | 105% | 109% | 101% | 102% | 91.1% | 102% | 103% | 67.9% | 98.5% | 111% |  | 
8 | CCOC(=O)/C(=C/CC/C(C)=C/CC/C(C)=C/CCc1ccoc1)CC(=O)N1CCCCC1 | 19.8% | -5.3% (active) | 72.4% | 64.6% | 64.8% | 84.4% | 77.8% | 12.5% | 74.3% | 50.6% | 27.7% | 34.1% | 64.6% | 32% | 44.9% |  | 49% | 88%
9 | OCc1n(Cc2ccc3ccccc3c2)cc[n+]1Cc1ccc2ccccc2c1 | 15.9% | 13.5% | 60.7% | 62.3% | 23.9% | 75.9% | 21.9% | 39.9% | 66.1% | 103% | 31.3% | 5.53% (active) | 67.7% | 61.8% | 35.6% | 39.8% |  | 
10 | CC(=O)c1ccc(NS(=O)(=O)c2ccc([N+](=O)[O-])cc2)cc1 | 83.8% | 101% | 106% | 98.2% | 112% | 95.7% | 107% | 108% | 115% | 109% | 86.3% | 122% | 108% | 99.3% | 102% |  | 111% | 102%
11 | O=C(C(=O)c1cc(Br)ccc1O)c1cc(Br)ccc1O | 24.3% | 16.6% | 64.2% | 93.4% | 42.2% | 79.6% | 32.3% | 15.9% | 38.8% | 32.8% | 8.38% (active) | 49.8% | 66.5% | 36.5% | 40.3% |  | 48.6% | 21.7%
12 | O=C1C=CC(=O)N1c1ccccc1N1C(=O)C=CC1=O | 92% | 124% | 107% | 93.4% | 116% | 103% | 95.3% | 103% | 104% | 119% | 102% | 122% | 57.9% |  | 105% |  | 117% | 104%
13 | O=C(CSc1ncc(-c2ccccc2)n1-c1ccccc1)Nc1ccc(-c2nc3ccccc3s2)cc1 | 73% | 65.5% | 27.2% | 82.5% | 52.5% | 116% | 73.4% | 95.4% | 91.9% | 61.2% | 56.3% | 55.9% | 64.4% |  | 42.1% |  | 51.1% | 103%
14 | O=C(NC1CCCCC1)c1ccc(Nc2ncnc3c2cnn3-c2ccccc2)cc1 | 67.5% | 89.5% | 21.6% | 80.3% | 30.3% | 54% | 71.1% | 87.4% | 0.218% (active) | 74.2% | 76.8% | 81.2% | 72.9% |  | 37.6% |  | 88.5% | 59.8%
15 | Fc1ccccc1C1c2ccccc2-c2nccn21 (stereo not given) | 78.1% | 80.3% | 95.8% | 96.3% | 90% | 109% | 79.6% | 96.7% | 98.8% | 93.5% | 91.3% | 108% | 107% | 101% | 90.1% | 103% | 93.8% | 
16 | COc1ccc(-c2cc(-c3nnc(SCC(=O)Nc4ccc(C(C)=O)cc4)n3-c3ccccc3)c3ccccc3n2)cc1OC | 121% | 105% | 104% | 106% | 106% | 81.6% | 105% | 96.8% | 108% | 104% | 84% | 105% | 104% |  | 83.4% | 99.6% | 95.9% | 86.1%
17 | CCSc1nc(-c2cccs2)n2nc(-c3ccco3)cc2n1 | 92.7% | 53.9% | 99.8% | 97.3% | 68.9% | 106% | 87.5% | 112% | 108% | 103% | 43.1% | 111% | 102% |  | 94.8% | 105% | 82.5% | 113%
18 | COc1ccc(NC(=O)c2ccc(-c3ccccc3)cc2)c(C(N)=O)c1 | 72.2% | 96.3% | 108% | 112% | 115% | 98.5% | 102% | 96.6% | 104% | 98.2% | 88.6% | 98.5% | 110% | 96.6% | 106% | 102% | 99.2% | 
